Consider 19 compounds from PMC11062922 (Nature Chemical Biology, 2023).

Where two headings read alike, the source gives them in different places.

Common to all, as to design: species or system human, MV4-11 + K-562 + COLO205 + SK-N-BE2 + OVCAR-8
Test [1] has as its system CAMK4. The following applies: read-out: apparent Kd; compound concentrations: 100 nM and 1000 nM (sheet 'Samples'), CATDS: 7.8205742217562803E-3; n = 1.
The test system of test [2] is ERN1. The following applies: read-out: apparent Kd, compound concentrations: 100 nM and 1000 nM (sheet 'Samples'), n = 1.
For test [3], the system named is MERTK. The following applies: read-out: apparent Kd, n = 1.
The subject of test [4] is PRKX;PRKY. The following applies: read-out: apparent Kd, n = 1.
Test [5] concerns IRAK1. The following applies: read-out: apparent Kd, n = 1.
Test [6] has as its system TBK1. The following applies: read-out: apparent Kd, n = 1.
Test [7] concerns EPHB6. The note with it: read-out: apparent Kd, n = 1.
The test system of test [8] is PRKDC. The note with it: read-out: apparent Kd, n = 1.
Test [9] deals with TAOK1. The note with it: read-out: apparent Kd, n = 1.
The test system of test [10] is PIM1. The note with it: read-out: apparent Kd, n = 1.
For test [11], the system named is PKN3. The following applies: compound concentrations:0.3nM, 1nM, 3nM, 10nM, 30nM, 100nM, 300nM, by the legend:Standard error of the EC50 estimation as provided by the drc package.; for Kd: read-out: apparent Kd.
The subject of test [12] is AKT1. The following applies: read-out: apparent Kd, compound concentrations: 100 nM and 1000 nM (sheet 'Samples'), n = 1.
The test system of test [13] is MAPK11. The following applies: read-out: apparent Kd, compound concentrations: 100 nM and 1000 nM (sheet 'Samples'), n = 1.
Test [14] relates to PAK4. The note with it: compound concentrations:0.3nM, 1nM, 3nM, 10nM, 30nM, 100nM, 300nM, by the legend:Standard error of the EC50 estimation as provided by the drc package.; for Kd: read-out: apparent Kd.
The test system of test [15] is MAP2K5. The note with it: read-out: apparent Kd, compound concentrations: 100 nM and 1000 nM (sheet 'Samples'), n = 1.
Test [16] has as its system SYK. The note with it: read-out: apparent Kd, n = 1.
Test [17] deals with MAPK1. The following applies: read-out: apparent Kd, compound concentrations: 100 nM and 1000 nM (sheet 'Samples'), n = 1.
Test [18] has as its system CSNK1G1. The note with it: read-out: apparent Kd; compound concentrations: 100 nM and 1000 nM (sheet 'Samples'), CATDS: 5.3431605837735603E-3; n = 1.
Test [19] relates to PRKCI. The following applies: read-out: apparent Kd; compound concentrations: 100 nM and 1000 nM (sheet 'Samples'), CATDS: 3.8239218597995801E-3; n = 1.
The mark [20] stands for this setting: compound concentrations:100 nM and 1000 nM (sheet 'Samples').
The mark [21] stands for this setting: 1000nM,R2:0.95736535454590599,slope:1.35169947345033,EC50 Standard Error.
Setting [22] is: 1000nM,R2:0.97831665287894598,slope:1.2194506521172099,EC50 Standard Error.
Where [23] appears, read: 1000nM,R2:0.90981556238152395,slope:1.4029304179145099,EC50 Standard Error.
The mark [24] stands for this setting: 1000nM,R2:0.98802455290270397,slope:1.1906156337481999,EC50 Standard Error.
Setting [25] is: 1000nM,R2:0.96781137417830099,slope:0.58987671625518001,EC50 Standard Error.
[26] abbreviates: 1000nM,R2:0.99888452271644701,slope:1.2700915856501001,EC50 Standard Error.
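Wherever EC50 is given: competition pulldown with Kinobeads ε in cell lysates, inhibitor preincubated 45 min at 4 °C, bound kinases quantified by LC–MS/MS against DMSO control.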
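Wherever Kd is given: competition pulldown with Kinobeads ε in cell lysates, inhibitor preincubated 45 min at 4 °C, bound kinases quantified by LC–MS/MS against DMSO control.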

With `CCOC(=O)N1CCC(n2cnc(-c3ccc(F)cc3)c2-c2ccnc(N)n2)CC1` [SB-219952], the potency estimated from few doses is 1.85 µM in test [1]; 2.2 µM in [2] (CATDS: 7.4915709296516997E-3); 1.41 µM in [3] (compound concentrations: 100 nM and 1000 nM (sheet 'Samples'), CATDS: 8.4469178777721397E-3).

As for `CN(c1ccc(NC(=O)Nc2cccc(Cl)c2)cc1)c1ccnc(N)n1.Cl` [GW830707A], the potency estimated from few doses in test [4] (compound concentrations: 100 nM and 1000 nM (sheet 'Samples'), CATDS: 1.5379195282256401E-2) was 0.134 µM.

Regarding `CNC(=O)c1ccccc1Nc1nc(Nc2ccc(N3CCOCC3)cc2)ncc1Cl.Cl` [GSK1576028A], the potency estimated from few doses in test [5] (setting [20]) was 1.02 µM; in test [6] (setting [20]) it was 0.395 µM.

As to `NCCNS(=O)(=O)c1ccc(-c2ccnc3[nH]ccc23)cc1` [GSK977617A], the potency estimated from few doses in test [3] (setting [20]) was 1.44 µM.

Turning to `CN1C[C@@H]2Cn3c(c(C4=C(c5cn(C)c6ccccc56)C(=O)NC4=O)c4ccccc43)C[C@H]2C1.Cl` [RO0320234-001], the potency estimated from few doses was 1.96 µM in [7] (setting [20]), 0.859 µM in test [8] (setting [20]) and 1.35 µM in test [9] (setting [20]).

Turning to `O=C1N=C(NCCc2ccc(Cl)cc2)S/C1=C\c1ccc2ncccc2c1` [RO4498479-000], the potency estimated from few doses in test [7] (compound concentrations: 100 nM and 1000 nM (sheet 'Samples'), CATDS: 6.9765900844718596E-3) is 1.66 µM; in test [10] (compound concentrations: 100 nM and 1000 nM (sheet 'Samples'), CATDS: 9.1477666322176705E-3) it was 0.691 µM.

Turning to `Cl.NCc1ccc(-c2nc(-c3ccc(Cl)c(O)c3)c(-c3ccncc3)[nH]2)cc1` [SB-476429-A], in test [11] (setting [21]), the EC50 is 0.0384 µM and the Kd was 0.0384 µM.

As for `CCn1c(-c2nonc2N)nc2c(-c3ccccc3)ncc(OCCCN)c21.CCn1c(-c2nonc2N)nc2c(-c3ccccc3)ncc(OCCCN)c21.O=C(O)C(F)(F)F.O=C(O)C(F)(F)F` [GSK260205A], the potency estimated from few doses in [12] (CATDS: 6.9127027959846404E-2) is 0.157 µM.

Regarding `COc1cccc2c(-c3ccncc3)c(-c3ccc(F)cc3)nn12` [GW468513X], in test [13] (CATDS: 3.7828559303077401E-2), the potency estimated from few doses is 1.64 µM.

Turning to `CCn1c(-c2nonc2N)nc2c(C#CC(C)(C)O)nc(OCCNC)cc21.Cl` [GSK949675A], the potency estimated from few doses in [4] (setting [20]) is 0.355 µM. Also, the concentration giving a half-maximal response (EC50) in test [14] (setting [22]) is 0.316 µM; in [11] (setting [23]) it was 0.0898 µM. Moreover, the Kd in [14] (setting [22]) was 0.218 µM; in test [11] (setting [23]), 0.0898 µM.

Take `Fc1ccc(-c2c(-c3ccncc3)[nH]c3cccnc23)cc1` [RO1153853-000]: the potency estimated from few doses in test [13] (CATDS: 6.1294477906433602E-2) is 0.838 µM.

Regarding `COc1ccc(Nc2ncc(C#N)c(Nc3ccccc3C(N)=O)n2)cc1N1CCN(C)CC1.Cl` [GSK1558669A], the potency estimated from few doses in [2] (CATDS: 5.84806980625629E-3) was 2.14 µM; in test [5] (compound concentrations: 100 nM and 1000 nM (sheet 'Samples'), CATDS: 7.7027436488320998E-3) it was 0.467 µM; in test [15] (CATDS: 8.5242635319968205E-3), 0.318 µM; in [16] (compound concentrations: 100 nM and 1000 nM (sheet 'Samples'), CATDS: 6.16985372159695E-3) it was 1.44 µM; in [6] (compound concentrations: 100 nM and 1000 nM (sheet 'Samples'), CATDS: 1.0324038658374401E-2) it was 0.172 µM.

For the compound `CN(c1ccc(NC(=O)N2CCN(CCCN3CCOCC3)CC2)cc1)c1ccnc(Nc2ccc(CS(C)(=O)=O)cc2)n1.Cl` [GW830899A], the potency estimated from few doses in [17] (CATDS: 2.6373806441713499E-2) is 0.807 µM.

For `Cn1ncc2c(N)ncnc21` [SKF-18267], the potency estimated from few doses in test [12] (CATDS: 4.8125130234568303E-3) is 0.879 µM; in test [18] it was 0.716 µM; in test [7] (compound concentrations: 100 nM and 1000 nM (sheet 'Samples'), CATDS: 4.7916385769682596E-3), 0.887 µM; in test [2] (CATDS: 4.2148373609633104E-3), 1.18 µM; in test [5] (compound concentrations: 100 nM and 1000 nM (sheet 'Samples'), CATDS: 3.5689080514204499E-3) it was 1.83 µM; in [15] (CATDS: 4.1093022417344298E-3) it was 1.25 µM. For the same compound, the potency estimated from few doses in [13] (CATDS: 4.4454363185357799E-3) is 1.04 µM; in [17] (CATDS: 4.58474987436945E-3) it was 0.974 µM; in test [3] (compound concentrations: 100 nM and 1000 nM (sheet 'Samples'), CATDS: 9.2588510560485896E-3) it was 0.294 µM; in test [10] (compound concentrations: 100 nM and 1000 nM (sheet 'Samples'), CATDS: 7.3887725324269602E-3), 0.412 µM; in test [19] it was 1.5 µM; in [8] (compound concentrations: 100 nM and 1000 nM (sheet 'Samples'), CATDS: 6.2124168993476997E-3), 0.547 µM. Moreover, the potency estimated from few doses in [16] (compound concentrations: 100 nM and 1000 nM (sheet 'Samples'), CATDS: 5.7016392995471003E-3) is 0.635 µM; in test [9] (compound concentrations: 100 nM and 1000 nM (sheet 'Samples'), CATDS: 4.9523162341794302E-3) it was 0.83 µM; in test [6] (compound concentrations: 100 nM and 1000 nM (sheet 'Samples'), CATDS: 5.0307170658674197E-3) it was 0.804 µM.

Consider `Cc1cccc(Nc2nc(N[C@H]3CCCC[C@H]3N)ncc2C(N)=O)c1.Cl` [GSK986310C], for which, in test [16] (setting [20]), the potency estimated from few doses was 0.0797 µM. In test [14] (setting [24]), the EC50 is 0.135 µM and the Kd is 0.0659 µM.

For the compound `Clc1cc(Cl)cc(Nc2ccnc(Nc3cc(Cl)cc(Cl)c3)n2)c1` [GSK175726A], the potency estimated from few doses in test [7] (compound concentrations: 100 nM and 1000 nM (sheet 'Samples'), CATDS: 8.5475708332426303E-3) is 1.63 µM; in test [8] (compound concentrations: 100 nM and 1000 nM (sheet 'Samples'), CATDS: 1.07981791880609E-2) it was 0.607 µM.

For the compound `O=C1NC(=O)C(N2CCc3ccccc32)=C1c1ccccc1Cl` [SB-373598], the potency estimated from few doses in test [7] (setting [20]) was 0.615 µM; in test [3] (setting [20]) it was 1.85 µM; in test [10] (setting [20]), 0.923 µM; in test [8] (setting [20]) it was 1.2 µM.

For the compound `Cc1ccc(Nc2ccnc(Nc3ccc4c(c3)CS(=O)(=O)C4)n2)cc1O.Cl` [GW579362A], the potency estimated from few doses in [17] (CATDS: 2.9087751414108801E-2) is 1.35 µM.

As for `CCn1c(-c2nonc2N)nc2c(C#CC(C)(C)O)nc(OCCN)cc21.CCn1c(-c2nonc2N)nc2c(C#CC(C)(C)O)nc(OCCN)cc21.Cl.Cl` [GSK902056A], in test [14] (setting [25]), the concentration for a half-maximal effect (EC50) is 5.3 µM and the Kd was 4.86 µM. Besides, in test [11] (setting [26]), the EC50 was 0.0102 µM and the Kd was 0.0102 µM.
